Paper PMC9911399, “Two distinct binding modes provide the RNA-binding protein RbFox with extraordinary sequence specificity”
Changes are numbered by the printed parent chain; changes in the protein carry UniProt numbers. In all, about 16,000 sequences were measured (“ka relative to ugcaugu”: median about 0.096, highest 2% from about 0.35 on). The sample as a whole holds a higher share of the highest values than the screen did.

B1: UGUAUCC (DNA:RNA)
RNA: GGGAGACCGGAAUUCAGAUUGUCCUGUAUCCUUAAAUCCCGUCGUAGCCACCA
DNA 1: CAATCTGAATTCCGGTCTCCC
DNA 2: TGGTGGCTACGACGGGATT
B2: UGUCCCG (DNA:RNA)
RNA: B1 RNA with A28C, U29C, C31G
DNA 1: CAATCTGAATTCCGGTCTCCC
DNA 2: TGGTGGCTACGACGGGATT
B3: UGUAUUG (DNA:RNA)
RNA: B1 RNA with C30U, C31G
DNA 1: CAATCTGAATTCCGGTCTCCC
DNA 2: TGGTGGCTACGACGGGATT
B4: UGUAUUA (DNA:RNA)
RNA: B1 RNA with C30U, C31A
DNA 1: CAATCTGAATTCCGGTCTCCC
DNA 2: TGGTGGCTACGACGGGATT
B5: UGUUGUA (DNA:RNA)
RNA: B1 RNA with A28U, U29G, C30U, C31A
DNA 1: CAATCTGAATTCCGGTCTCCC
DNA 2: TGGTGGCTACGACGGGATT
B6: UGUAUCG (DNA:RNA)
RNA: B1 RNA with C31G
DNA 1: CAATCTGAATTCCGGTCTCCC
DNA 2: TGGTGGCTACGACGGGATT
B7: GCUAGGC (DNA:RNA)
RNA: B1 RNA with U25G, G26C, U29G, C30G
DNA 1: CAATCTGAATTCCGGTCTCCC
DNA 2: TGGTGGCTACGACGGGATT
B8: UGCACAU (DNA:RNA)
RNA: B1 RNA with U27C, U29C, C30A, C31U
DNA 1: CAATCTGAATTCCGGTCTCCC
DNA 2: TGGTGGCTACGACGGGATT
B9: GACAGGU (DNA:RNA)
RNA: B1 RNA with U25G, G26A, U27C, U29G, C30G, C31U
DNA 1: CAATCTGAATTCCGGTCTCCC
DNA 2: TGGTGGCTACGACGGGATT
B10: AGUUAAU (DNA:RNA)
RNA: B1 RNA with U25A, A28U, U29A, C30A, C31U
DNA 1: CAATCTGAATTCCGGTCTCCC
DNA 2: TGGTGGCTACGACGGGATT
B11: UUGUCCC (DNA:RNA)
RNA: B1 RNA with G26U, U27G, A28U, U29C
DNA 1: CAATCTGAATTCCGGTCTCCC
DNA 2: TGGTGGCTACGACGGGATT
B12: UCGCGUG (DNA:RNA)
RNA: B1 RNA with G26C, U27G, A28C, U29G, C30U, C31G
DNA 1: CAATCTGAATTCCGGTCTCCC
DNA 2: TGGTGGCTACGACGGGATT
B13: UCGUGUC (DNA:RNA)
RNA: B1 RNA with G26C, U27G, A28U, U29G, C30U
DNA 1: CAATCTGAATTCCGGTCTCCC
DNA 2: TGGTGGCTACGACGGGATT
B14: UUGGGGG (DNA:RNA)
RNA: B1 RNA with G26U, U27G, A28G, U29G, C30G, C31G
DNA 1: CAATCTGAATTCCGGTCTCCC
DNA 2: TGGTGGCTACGACGGGATT
B15: UUGUGUC (DNA:RNA)
RNA: B1 RNA with G26U, U27G, A28U, U29G, C30U
DNA 1: CAATCTGAATTCCGGTCTCCC
DNA 2: TGGTGGCTACGACGGGATT
B16: GUGUGUC (DNA:RNA)
RNA: B1 RNA with U25G, G26U, U27G, A28U, U29G, C30U
DNA 1: CAATCTGAATTCCGGTCTCCC
DNA 2: TGGTGGCTACGACGGGATT
B17: CUUGUCC (DNA:RNA)
RNA: B1 RNA with U25C, G26U, A28G
DNA 1: CAATCTGAATTCCGGTCTCCC
DNA 2: TGGTGGCTACGACGGGATT
B18: UCGCGUC (DNA:RNA)
RNA: B1 RNA with G26C, U27G, A28C, U29G, C30U
DNA 1: CAATCTGAATTCCGGTCTCCC
DNA 2: TGGTGGCTACGACGGGATT
B19: UUGUGUG (DNA:RNA)
RNA: B1 RNA with G26U, U27G, A28U, U29G, C30U, C31G
DNA 1: CAATCTGAATTCCGGTCTCCC
DNA 2: TGGTGGCTACGACGGGATT
B20: CCUUGUC (DNA:RNA)
RNA: B1 RNA with U25C, G26C, A28U, U29G, C30U
DNA 1: CAATCTGAATTCCGGTCTCCC
DNA 2: TGGTGGCTACGACGGGATT
B21: UUGGGAA (DNA:RNA)
RNA: B1 RNA with G26U, U27G, A28G, U29G, C30A, C31A
DNA 1: CAATCTGAATTCCGGTCTCCC
DNA 2: TGGTGGCTACGACGGGATT
B22: UUGGGUG (DNA:RNA)
RNA: B1 RNA with G26U, U27G, A28G, U29G, C30U, C31G
DNA 1: CAATCTGAATTCCGGTCTCCC
DNA 2: TGGTGGCTACGACGGGATT
B23: AUGACGA (DNA:RNA)
RNA: B1 RNA with U25A, G26U, U27G, U29C, C30G, C31A
DNA 1: CAATCTGAATTCCGGTCTCCC
DNA 2: TGGTGGCTACGACGGGATT
B24: UACCUCG (DNA:RNA)
RNA: B1 RNA with G26A, U27C, A28C, C31G
DNA 1: CAATCTGAATTCCGGTCTCCC
DNA 2: TGGTGGCTACGACGGGATT
B25: UUUCACA (DNA:RNA)
RNA: B1 RNA with G26U, A28C, U29A, C31A
DNA 1: CAATCTGAATTCCGGTCTCCC
DNA 2: TGGTGGCTACGACGGGATT
B26: AGUUGGC (DNA:RNA)
RNA: B1 RNA with U25A, A28U, U29G, C30G
DNA 1: CAATCTGAATTCCGGTCTCCC
DNA 2: TGGTGGCTACGACGGGATT
B27: AAGCUUU (DNA:RNA)
RNA: B1 RNA with U25A, G26A, U27G, A28C, C30U, C31U
DNA 1: CAATCTGAATTCCGGTCTCCC
DNA 2: TGGTGGCTACGACGGGATT
B28: GACCGCU (DNA:RNA)
RNA: B1 RNA with U25G, G26A, U27C, A28C, U29G, C31U
DNA 1: CAATCTGAATTCCGGTCTCCC
DNA 2: TGGTGGCTACGACGGGATT
B29: GCCGCGG (DNA:RNA)
RNA: GGGAGACCGGAAUUCAGAUUGUCCGCCGCGGUUAAAUCCCGUCGUAGCCACCA
DNA 1: CAATCTGAATTCCGGTCTCCC
DNA 2: TGGTGGCTACGACGGGATT
B30: CCUACUC (DNA:RNA)
RNA: B1 RNA with U25C, G26C, U29C, C30U
DNA 1: CAATCTGAATTCCGGTCTCCC
DNA 2: TGGTGGCTACGACGGGATT
B31: GCGACCG (DNA:RNA)
RNA: B29 RNA with C27G, G28A, G30C
DNA 1: CAATCTGAATTCCGGTCTCCC
DNA 2: TGGTGGCTACGACGGGATT
B32: GAUUGUG (DNA:RNA)
RNA: B29 RNA with C26A, C27U, G28U, C29G, G30U
DNA 1: CAATCTGAATTCCGGTCTCCC
DNA 2: TGGTGGCTACGACGGGATT
B33: CGAUGUG (DNA:RNA)
RNA: B29 RNA with G25C, C26G, C27A, G28U, C29G, G30U
DNA 1: CAATCTGAATTCCGGTCTCCC
DNA 2: TGGTGGCTACGACGGGATT
B34: GCGCGAA (DNA:RNA)
RNA: B29 RNA with C27G, G28C, C29G, G30A, G31A
DNA 1: CAATCTGAATTCCGGTCTCCC
DNA 2: TGGTGGCTACGACGGGATT
B35: GCGAAUU (DNA:RNA)
RNA: B29 RNA with C27G, G28A, C29A, G30U, G31U
DNA 1: CAATCTGAATTCCGGTCTCCC
DNA 2: TGGTGGCTACGACGGGATT
B36: GCGAACC (DNA:RNA)
RNA: B1 RNA with U25G, G26C, U27G, U29A
DNA 1: CAATCTGAATTCCGGTCTCCC
DNA 2: TGGTGGCTACGACGGGATT
B37: GCGAAUG (DNA:RNA)
RNA: B29 RNA with C27G, G28A, C29A, G30U
DNA 1: CAATCTGAATTCCGGTCTCCC
DNA 2: TGGTGGCTACGACGGGATT
B38: GAAUGUG (DNA:RNA)
RNA: B29 RNA with C26A, C27A, G28U, C29G, G30U
DNA 1: CAATCTGAATTCCGGTCTCCC
DNA 2: TGGTGGCTACGACGGGATT
B39: GAACGUC (DNA:RNA)
RNA: B29 RNA with C26A, C27A, G28C, C29G, G30U, G31C
DNA 1: CAATCTGAATTCCGGTCTCCC
DNA 2: TGGTGGCTACGACGGGATT
B40: GCGAAUC (DNA:RNA)
RNA: B29 RNA with C27G, G28A, C29A, G30U, G31C
DNA 1: CAATCTGAATTCCGGTCTCCC
DNA 2: TGGTGGCTACGACGGGATT
B41: GCGAUUG (DNA:RNA)
RNA: B29 RNA with C27G, G28A, C29U, G30U
DNA 1: CAATCTGAATTCCGGTCTCCC
DNA 2: TGGTGGCTACGACGGGATT
B42: GCGAACG (DNA:RNA)
RNA: B29 RNA with C27G, G28A, C29A, G30C
DNA 1: CAATCTGAATTCCGGTCTCCC
DNA 2: TGGTGGCTACGACGGGATT

Biological target: T1, RBFOX1 RRM RbFoxmut (Fox-RRM*) (Homo sapiens, UniProt Q9NWB1 109-208, R118D;E147R;N151S;E152T)
T1 sequence: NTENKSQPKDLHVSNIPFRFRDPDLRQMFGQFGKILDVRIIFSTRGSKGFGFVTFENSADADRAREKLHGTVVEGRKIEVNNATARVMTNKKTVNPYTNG
Experiment: EMSA; HiTS-Eq, 1 nM pool, 10 min; buffer printed only for the single-RNA assays: 10 mM Tris pH 7.5, 150 mM NaCl, 3.4 mM EDTA, 0.001% NP-40, 30 C
Settings: tags: His6 N-terminal (pET28a); label: 5' 32P
Procedure, shortened: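 Purified RbFox RRM, wild type or mutant, was incubated for 10 min in 50 µL with 1 nM of a 5′-radiolabelled RNA pool carrying 7 randomized nucleotides, whose flanks were annealed to DNA oligonucleotides, over a series of increasing protein concentrations. Unbound RNA was resolved on 8% native PAGE, cut out, reverse-transcribed, barcoded by PCR and sequenced on an Illumina HiSeq 2500. Relative association constants were derived from changes in read counts for each RNA species versus the control reaction and normalised to the cognate motif.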

In order of falling binding signal:
1. B37  1.44 KA relative to UGCAUGU
2. B38  1.27 KA relative to UGCAUGU
3. B3  0.691 KA relative to UGCAUGU
4. B6  0.648 KA relative to UGCAUGU
5. B19  0.491 KA relative to UGCAUGU
6. B40  0.385 KA relative to UGCAUGU
7. B22  0.373 KA relative to UGCAUGU
8. B13  0.359 KA relative to UGCAUGU
9. B15  0.357 KA relative to UGCAUGU
10. B42  0.354 KA relative to UGCAUGU
11. B16  0.329 KA relative to UGCAUGU
12. B5  0.307 KA relative to UGCAUGU
13. B32  0.249 KA relative to UGCAUGU
14. B20  0.226 KA relative to UGCAUGU
15. B41  0.206 KA relative to UGCAUGU
16. B4  0.175 KA relative to UGCAUGU
17. B12  0.153 KA relative to UGCAUGU
18. B33  0.151 KA relative to UGCAUGU
19. B1  0.15 KA relative to UGCAUGU
20. B18  0.145 KA relative to UGCAUGU
21. B21  0.14 KA relative to UGCAUGU
22. B35  0.113 KA relative to UGCAUGU
23. B31  0.111 KA relative to UGCAUGU
24. B17  0.107 KA relative to UGCAUGU
25. B24  0.107 KA relative to UGCAUGU
26. B26  0.107 KA relative to UGCAUGU
27. B34  0.104 KA relative to UGCAUGU
28. B39  0.102 KA relative to UGCAUGU
29. B29  0.0996 KA relative to UGCAUGU
30. B28  0.0966 KA relative to UGCAUGU
31. B2  0.096 KA relative to UGCAUGU
32. B10  0.0918 KA relative to UGCAUGU
33. B25  0.0896 KA relative to UGCAUGU
34. B8  0.0893 KA relative to UGCAUGU
35. B7  0.0891 KA relative to UGCAUGU
36. B36  0.0798 KA relative to UGCAUGU
37. B27  0.0764 KA relative to UGCAUGU
38. B11  0.0731 KA relative to UGCAUGU
39. B14  0.0724 KA relative to UGCAUGU
40. B9  0.0716 KA relative to UGCAUGU
41. B23  0.0609 KA relative to UGCAUGU
42. B30  0.0423 KA relative to UGCAUGU
